# According to PubChem BioAssay AID1159580 (chemical genetic matrix, 2015):
# Screen size: about 5,500 compounds; about 2,000 (36%) were called active. Another 18% or so got no clear call; they are omitted. The list shows a part of the results. Unmarked numbers belong to inactive results. No stated cut-off is given here; in the data, active means normalized growth mostly below about 0.91 (no sharp cut-off); inconclusive means no clear call, values can overlap the other calls; inactive means mostly above about 0.92.
# Test: chemical genetic growth profiling, strain panel (AID 1159580);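 further: tested at 20 µM; growth read once vehicle control cultures reached saturation at 30 °C; 1 = growth at the plate median or of vehicle wells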
# Details: growth OD
smiles,measurement,setting,value
c1ccc(CC2=NCCN2)cc1,normalized growth,"S. cerevisiae deletion strains, locus YJR075W, strain HOC1, stronger effect = lower value",1
same,normalized growth,"S. cerevisiae deletion strains, locus YKL009W, strain mrt4, stronger effect = lower value",0.695 (active)
same,normalized growth,"S. cerevisiae deletion strains, locus YKL068W, stronger effect = lower value",0.837 (active)
same,normalized growth,"S. cerevisiae deletion strains, locus YKL085W, strain MDH1 (second series), stronger effect = lower value",0.836 (active)
same,normalized growth,"S. cerevisiae deletion strains, locus YKL085W, strain MDH1, stronger effect = lower value",0.836 (active)
same,normalized growth,"S. cerevisiae deletion strains, locus YKL160W, strain elf1, stronger effect = lower value",1.03
same,normalized growth,"S. cerevisiae deletion strains, locus YKL190W, strain CNB1, stronger effect = lower value",0.998
same,normalized growth,"S. cerevisiae deletion strains, locus YKR001C, strain vps1, stronger effect = lower value",0.913
same,normalized growth,"S. cerevisiae deletion strains, locus YKR026C, strain gcn3, stronger effect = lower value",1.03
same,normalized growth,"S. cerevisiae deletion strains, locus YKR091W, strain srl3, stronger effect = lower value",1.01
same,normalized growth,"S. cerevisiae deletion strains, locus YLL001W, strain dnm1, stronger effect = lower value",1.01
same,normalized growth,"S. cerevisiae deletion strains, locus YLL026W, stronger effect = lower value",1.02
same,normalized growth,"S. cerevisiae deletion strains, locus YLL041C, strain sdh2, stronger effect = lower value",1.01
same,normalized growth,"S. cerevisiae deletion strains, locus YLR027C, strain aat2, stronger effect = lower value",1.02
same,normalized growth,"S. cerevisiae deletion strains, locus YLR039C, strain RIC1, stronger effect = lower value",0.931
same,normalized growth,"S. cerevisiae deletion strains, locus YLR058C, strain SHM2, stronger effect = lower value",0.984
same,normalized growth,"S. cerevisiae deletion strains, locus YLR102C, strain apc9, stronger effect = lower value",0.897 (active)
same,normalized growth,"S. cerevisiae deletion strains, locus YLR113W, strain HOG1, stronger effect = lower value",0.957
same,normalized growth,"S. cerevisiae deletion strains, locus YLR221C, strain rsa3, stronger effect = lower value",0.997
same,normalized growth,"S. cerevisiae deletion strains, locus YLR258W, strain gsy2, stronger effect = lower value",1.01
same,normalized growth,"S. cerevisiae deletion strains, locus YLR262C, strain YPT6 (second series), stronger effect = lower value",1.03
same,normalized growth,"S. cerevisiae deletion strains, locus YLR262C, strain YPT6, stronger effect = lower value",0.927
same,normalized growth,"S. cerevisiae deletion strains, locus YLR268W, strain sec22, stronger effect = lower value",0.905
same,normalized growth,"S. cerevisiae deletion strains, locus YLR320W, strain mms22, stronger effect = lower value",0.989
same,normalized growth,"S. cerevisiae deletion strains, locus YLR330W, strain CHS5, stronger effect = lower value",0.97
same,normalized growth,"S. cerevisiae deletion strains, locus YLR342W, strain FKS1 (second series), stronger effect = lower value",1.01
same,normalized growth,"S. cerevisiae deletion strains, locus YLR342W, strain FKS1, stronger effect = lower value",1.03
same,normalized growth,"S. cerevisiae deletion strains, locus YLR357W, strain rsc2, stronger effect = lower value",1.03
same,normalized growth,"S. cerevisiae deletion strains, locus YLR370C, strain arc18, stronger effect = lower value",1.01
same,normalized growth,"S. cerevisiae deletion strains, locus YLR371W, strain rom2, stronger effect = lower value",0.909
same,normalized growth,"S. cerevisiae deletion strains, locus YLR384C, strain iki3, stronger effect = lower value",1.03
same,normalized growth,"S. cerevisiae deletion strains, locus YLR418C, strain cdc73, stronger effect = lower value",1.01
same,normalized growth,"S. cerevisiae deletion strains, locus YML016C, strain PPZ1, stronger effect = lower value",1.01
same,normalized growth,"S. cerevisiae deletion strains, locus YML032C, strain rad52, stronger effect = lower value",0.915
same,normalized growth,"S. cerevisiae deletion strains, locus YML120C, strain ndi1, stronger effect = lower value",1.01
same,normalized growth,"S. cerevisiae deletion strains, locus YML124C, strain tub3, stronger effect = lower value",0.904 (active)
same,normalized growth,"S. cerevisiae deletion strains, locus YMR058W, strain fet3, stronger effect = lower value",1.03
same,normalized growth,"S. cerevisiae deletion strains, locus YMR078C, strain ctf18, stronger effect = lower value",0.907 (active)
same,normalized growth,"S. cerevisiae deletion strains, locus YMR125W, strain sto1, stronger effect = lower value",1.01
same,normalized growth,"S. cerevisiae deletion strains, locus YMR129W, stronger effect = lower value",1.02
same,normalized growth,"S. cerevisiae deletion strains, locus YMR205C, strain PFK2, stronger effect = lower value",1
same,normalized growth,"S. cerevisiae deletion strains, locus YMR223W, strain ubp8, stronger effect = lower value",0.916
same,normalized growth,"S. cerevisiae deletion strains, locus YMR231W, strain pep5, stronger effect = lower value",1.01
same,normalized growth,"S. cerevisiae deletion strains, locus YMR263W, strain SAP30, stronger effect = lower value",0.978
same,normalized growth,"S. cerevisiae deletion strains, locus YMR307W, strain GAS1, stronger effect = lower value",1.03
same,normalized growth,"S. cerevisiae deletion strains, locus YNL067W, strain RPL9B, stronger effect = lower value",0.957
same,normalized growth,"S. cerevisiae deletion strains, locus YNL071W, strain lat1, stronger effect = lower value",1.03
same,normalized growth,"S. cerevisiae deletion strains, locus YNL128W, strain TEP1, stronger effect = lower value",1.01
same,normalized growth,"S. cerevisiae deletion strains, locus YNL153C, strain GIM3, stronger effect = lower value",0.987
same,normalized growth,"S. cerevisiae deletion strains, locus YNL183C, strain NPR1, stronger effect = lower value",0.943
same,normalized growth,"S. cerevisiae deletion strains, locus YNL209W, strain ssb2, stronger effect = lower value",1.02
same,normalized growth,"S. cerevisiae deletion strains, locus YNL233W, strain BNI4, stronger effect = lower value",0.98
same,normalized growth,"S. cerevisiae deletion strains, locus YNL248C, strain rpa49, stronger effect = lower value",1.05
same,normalized growth,"S. cerevisiae deletion strains, locus YNL250W, strain rad50, stronger effect = lower value",0.822 (active)
same,normalized growth,"S. cerevisiae deletion strains, locus YNL271C, strain bni1, stronger effect = lower value",0.837 (active)
same,normalized growth,"S. cerevisiae deletion strains, locus YNL298W, strain CLA4, stronger effect = lower value",0.79 (active)
same,normalized growth,"S. cerevisiae deletion strains, locus YNL307C, strain MCK1, stronger effect = lower value",0.877 (active)
same,normalized growth,"S. cerevisiae deletion strains, locus YNL322C, strain KRE1 (second series), stronger effect = lower value",1.01
same,normalized growth,"S. cerevisiae deletion strains, locus YNL322C, strain KRE1, stronger effect = lower value",0.987
same,normalized growth,"S. cerevisiae deletion strains, locus YNR049C, strain mso1, stronger effect = lower value",0.996
same,normalized growth,"S. cerevisiae deletion strains, locus YNR052C, strain pop2, stronger effect = lower value",0.911 (active)
same,normalized growth,"S. cerevisiae deletion strains, locus YOL006C, strain TOP1, stronger effect = lower value",1.09
same,normalized growth,"S. cerevisiae deletion strains, locus YOL012C, strain htz1",1.4
same,normalized growth,"S. cerevisiae deletion strains, locus YOL147C, strain pex11, stronger effect = lower value",0.915 (active)
same,normalized growth,"S. cerevisiae deletion strains, locus YOR001W, strain rrp6, stronger effect = lower value",1
same,normalized growth,"S. cerevisiae deletion strains, locus YOR061W, strain CKA2, stronger effect = lower value",0.986
same,normalized growth,"S. cerevisiae deletion strains, locus YOR069W, strain VPS5, stronger effect = lower value",0.968
same,normalized growth,"S. cerevisiae deletion strains, locus YOR070C, strain gyp1, stronger effect = lower value",0.998
same,normalized growth,"S. cerevisiae deletion strains, locus YOR080W, strain dia2, stronger effect = lower value",1.02
same,normalized growth,"S. cerevisiae deletion strains, locus YOR083W, strain WHI5, stronger effect = lower value",0.976
same,normalized growth,"S. cerevisiae deletion strains, locus YOR106W, strain vam3, stronger effect = lower value",1.03
same,normalized growth,"S. cerevisiae deletion strains, locus YOR136W, strain idh2, stronger effect = lower value",0.937
same,normalized growth,"S. cerevisiae deletion strains, locus YOR144C, strain elg1, stronger effect = lower value",0.917 (active)
same,normalized growth,"S. cerevisiae deletion strains, locus YOR184W, strain ser1, stronger effect = lower value",0.899
same,normalized growth,"S. cerevisiae deletion strains, locus YOR231W, strain MKK1, stronger effect = lower value",0.976
same,normalized growth,"S. cerevisiae deletion strains, locus YOR265W, strain rbl2, stronger effect = lower value",0.99
same,normalized growth,"S. cerevisiae deletion strains, locus YOR270C, strain vph1, stronger effect = lower value",1.11
same,normalized growth,"S. cerevisiae deletion strains, locus YOR290C, strain snf2, stronger effect = lower value",1
same,normalized growth,"S. cerevisiae deletion strains, locus YOR316C, strain cot1, stronger effect = lower value",0.919 (active)
same,normalized growth,"S. cerevisiae deletion strains, locus YPL051W, strain arl3, stronger effect = lower value",0.989
same,normalized growth,"S. cerevisiae deletion strains, locus YPL055C, strain LGE1, stronger effect = lower value",0.995
same,normalized growth,"S. cerevisiae deletion strains, locus YPL078C, strain atp4, stronger effect = lower value",1.04
same,normalized growth,"S. cerevisiae deletion strains, locus YPL106C, strain sse1, stronger effect = lower value",1.02
same,normalized growth,"S. cerevisiae deletion strains, locus YPL240C, strain hsp82, stronger effect = lower value",1.02
same,normalized growth,"S. cerevisiae deletion strains, locus YPL241C, strain CIN2, stronger effect = lower value",0.99
same,normalized growth,"S. cerevisiae deletion strains, locus YPL256C, strain CLN2, stronger effect = lower value",0.941
same,normalized growth,"S. cerevisiae deletion strains, locus YPR119W, strain clb2, stronger effect = lower value",0.896 (active)
same,normalized growth,"S. cerevisiae deletion strains, locus YPR141C, strain kar3, stronger effect = lower value",0.767 (active)
same,normalized growth,"S. cerevisiae deletion strains, locus YPR163C, strain tif3, stronger effect = lower value",0.885 (active)
same,normalized growth,"S. cerevisiae deletion strains, locus YPR167C, strain met16, stronger effect = lower value",0.906 (active)
same,normalized growth,"S. cerevisiae deletion strains, strain wtn01, stronger effect = lower value",0.917
same,normalized growth,"S. cerevisiae strains, strain wild type, stronger effect = lower value",1
